# Measured values published in PubChem BioAssay AID504401 (The Scripps Research Institute Molecular Screening Center, 2011).
# Values without a mark were called inactive. The rule behind the calls is not given here.
# Tested on: Rolipram
# Test: CYP450 and receptor off-target profile – biochemical, Ricerca HitProfilingScreen, selectivity assay for GPR7 antagonist project, late-stage follow-up (AID 504401)
# Conditions: Ricerca radioligand binding and CYP450 panel, at 10 µM, stronger effect = higher value
structure (smiles),measurement,value
COc1ccc(Oc2c(Cl)cnn(-c3cc(C)cc(C)c3)c2=O)cc1,inhibition,22%
